Results from PubChem BioAssay AID1159580 (chemical genetic matrix, 2015).
Where “and” joins values, the source holds several entries; their conditions need not be identical. Equal entries are not always repeated. In all, about 5,500 compounds went through this assay and about 2,000 (36%) were called active. Not shown: some 18% with an inconclusive outcome. Rule as the data show it: active = normalized growth mostly below about 0.91 (no sharp cut-off); inconclusive = no clear call, values can overlap the other calls; inactive = mostly above about 0.92. The list shows a part of the results.

Experiment: chemical genetic growth profiling, strain panel (AID 1159580);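 also: tested at 20 µM; growth read once vehicle control cultures reached saturation at 30 °C; 1 = growth at the plate median or of vehicle wells; lower values mean less growth of the strain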
Details: growth OD

Measured: normalized growth

NNc1nncc2ccccc12
inactive: S. cerevisiae deletion strains, locus YJR066W, strain TOR1, hits give low values 0.919 | S. cerevisiae deletion strains, locus YJR075W, strain HOC1, hits give low values 0.996 | S. cerevisiae deletion strains, locus YKL009W, strain mrt4, hits give low values 0.96 | S. cerevisiae deletion strains, locus YKL068W, hits give low values 0.997 | S. cerevisiae deletion strains, locus YKL085W, strain MDH1 (second series), hits give low values 0.989 | S. cerevisiae deletion strains, locus YKL085W, strain MDH1, hits give low values 0.989 | S. cerevisiae deletion strains, locus YKL160W, strain elf1, hits give low values 0.995 | S. cerevisiae deletion strains, locus YKL190W, strain CNB1, hits give low values 1 | S. cerevisiae deletion strains, locus YKR001C, strain vps1, hits give low values 1 | S. cerevisiae deletion strains, locus YKR026C, strain gcn3, hits give low values 0.998 | S. cerevisiae deletion strains, locus YKR091W, strain srl3, hits give low values 0.997 | S. cerevisiae deletion strains, locus YLL001W, strain dnm1, hits give low values 0.979 | S. cerevisiae deletion strains, locus YLL026W, hits give low values 1 | S. cerevisiae deletion strains, locus YLL041C, strain sdh2, hits give low values 0.994 | S. cerevisiae deletion strains, locus YLR027C, strain aat2, hits give low values 1 | S. cerevisiae deletion strains, locus YLR039C, strain RIC1, hits give low values 0.989 | S. cerevisiae deletion strains, locus YLR058C, strain SHM2, hits give low values 1.01 | S. cerevisiae deletion strains, locus YLR102C, strain apc9, hits give low values 0.991 | S. cerevisiae deletion strains, locus YLR113W, strain HOG1, hits give low values 1.06 | S. cerevisiae deletion strains, locus YLR221C, strain rsa3, hits give low values 0.969 | S. cerevisiae deletion strains, locus YLR258W, strain gsy2, hits give low values 0.991 | S. cerevisiae deletion strains, locus YLR262C, strain YPT6 (second series), hits give low values 1 | S. cerevisiae deletion strains, locus YLR262C, strain YPT6, hits give low values 1.07 | S. cerevisiae deletion strains, locus YLR268W, strain sec22, hits give low values 0.954 | S. cerevisiae deletion strains, locus YLR320W, strain mms22, hits give low values 0.991 | S. cerevisiae deletion strains, locus YLR330W, strain CHS5, hits give low values 1.01 | S. cerevisiae deletion strains, locus YLR342W, strain FKS1 (second series), hits give low values 0.934 | S. cerevisiae deletion strains, locus YLR342W, strain FKS1, hits give low values 1.01 | S. cerevisiae deletion strains, locus YLR357W, strain rsc2, hits give low values 0.981 | S. cerevisiae deletion strains, locus YLR370C, strain arc18, hits give low values 0.977 | S. cerevisiae deletion strains, locus YLR371W, strain rom2, hits give low values 0.989 | S. cerevisiae deletion strains, locus YLR384C, strain iki3, hits give low values 0.985 | S. cerevisiae deletion strains, locus YLR418C, strain cdc73, hits give low values 0.96 | S. cerevisiae deletion strains, locus YML016C, strain PPZ1, hits give low values 0.995 | S. cerevisiae deletion strains, locus YML032C, strain rad52, hits give low values 0.985 | S. cerevisiae deletion strains, locus YML120C, strain ndi1, hits give low values 0.981 | S. cerevisiae deletion strains, locus YML124C, strain tub3, hits give low values 0.996 | S. cerevisiae deletion strains, locus YMR058W, strain fet3, hits give low values 0.996 | S. cerevisiae deletion strains, locus YMR078C, strain ctf18, hits give low values 0.993 | S. cerevisiae deletion strains, locus YMR125W, strain sto1, hits give low values 1.01 | S. cerevisiae deletion strains, locus YMR129W, hits give low values 0.996 | S. cerevisiae deletion strains, locus YMR205C, strain PFK2, hits give low values 0.998 | S. cerevisiae deletion strains, locus YMR223W, strain ubp8, hits give low values 0.975 | S. cerevisiae deletion strains, locus YMR231W, strain pep5, hits give low values 0.995 | S. cerevisiae deletion strains, locus YMR263W, strain SAP30, hits give low values 1 | S. cerevisiae deletion strains, locus YMR307W, strain GAS1, hits give low values 1.02 and 0.998 | S. cerevisiae deletion strains, locus YNL067W, strain RPL9B, hits give low values 1.01 | S. cerevisiae deletion strains, locus YNL071W, strain lat1, hits give low values 1.01 | S. cerevisiae deletion strains, locus YNL153C, strain GIM3, hits give low values 0.986 and 0.997 | S. cerevisiae deletion strains, locus YNL175C, strain NOP13, hits give low values 1.01 | S. cerevisiae deletion strains, locus YNL183C, strain NPR1, hits give low values 0.945 | S. cerevisiae deletion strains, locus YNL197C, strain WHI3, hits give low values 1.01 | S. cerevisiae deletion strains, locus YNL209W, strain ssb2, hits give low values 0.99 | S. cerevisiae deletion strains, locus YNL224C, strain SQS1, hits give low values 1.03 | S. cerevisiae deletion strains, locus YNL233W, strain BNI4, hits give low values 0.997 | S. cerevisiae deletion strains, locus YNL248C, strain rpa49, hits give low values 1.03 | S. cerevisiae deletion strains, locus YNL250W, strain rad50, hits give low values 0.988 | S. cerevisiae deletion strains, locus YNL271C, strain bni1, hits give low values 0.993 | S. cerevisiae deletion strains, locus YNL298W, strain CLA4, hits give low values 0.986 | S. cerevisiae deletion strains, locus YNL307C, strain MCK1, hits give low values 0.991 | S. cerevisiae deletion strains, locus YNL322C, strain KRE1 (second series), hits give low values 0.98 | S. cerevisiae deletion strains, locus YNR049C, strain mso1, hits give low values 0.999 | S. cerevisiae deletion strains, locus YNR052C, strain pop2, hits give low values 0.985 | S. cerevisiae deletion strains, locus YOL012C, strain htz1 1.31 | S. cerevisiae deletion strains, locus YOL147C, strain pex11, hits give low values 1 | S. cerevisiae deletion strains, locus YOR001W, strain rrp6, hits give low values 0.995 | S. cerevisiae deletion strains, locus YOR061W, strain CKA2, hits give low values 1.01 | S. cerevisiae deletion strains, locus YOR069W, strain VPS5, hits give low values 1 | S. cerevisiae deletion strains, locus YOR070C, strain gyp1, hits give low values 0.998 | S. cerevisiae deletion strains, locus YOR080W, strain dia2, hits give low values 0.997 | S. cerevisiae deletion strains, locus YOR083W, strain WHI5 (second series), hits give low values 1.03 | S. cerevisiae deletion strains, locus YOR083W, strain WHI5, hits give low values 1.01 | S. cerevisiae deletion strains, locus YOR106W, strain vam3, hits give low values 1 | S. cerevisiae deletion strains, locus YOR136W, strain idh2, hits give low values 0.988 | S. cerevisiae deletion strains, locus YOR144C, strain elg1, hits give low values 1 | S. cerevisiae deletion strains, locus YOR184W, strain ser1, hits give low values 0.958 | S. cerevisiae deletion strains, locus YOR231W, strain MKK1, hits give low values 1.02 | S. cerevisiae deletion strains, locus YOR265W, strain rbl2, hits give low values 0.989 | S. cerevisiae deletion strains, locus YOR270C, strain vph1, hits give low values 0.996 | S. cerevisiae deletion strains, locus YOR290C, strain snf2, hits give low values 0.942 | S. cerevisiae deletion strains, locus YOR316C, strain cot1, hits give low values 1 | S. cerevisiae deletion strains, locus YPL051W, strain arl3, hits give low values 1 | S. cerevisiae deletion strains, locus YPL055C, strain LGE1, hits give low values 1 | S. cerevisiae deletion strains, locus YPL078C, strain atp4, hits give low values 0.991 | S. cerevisiae deletion strains, locus YPL106C, strain sse1, hits give low values 0.941 | S. cerevisiae deletion strains, locus YPL240C, strain hsp82, hits give low values 0.987 | S. cerevisiae deletion strains, locus YPL241C, strain CIN2, hits give low values 0.998 | S. cerevisiae deletion strains, locus YPL256C, strain CLN2, hits give low values 1.04 | S. cerevisiae deletion strains, locus YPR119W, strain clb2, hits give low values 1 | S. cerevisiae deletion strains, locus YPR141C, strain kar3, hits give low values 1.01 | S. cerevisiae deletion strains, locus YPR163C, strain tif3, hits give low values 1.01 | S. cerevisiae deletion strains, locus YPR167C, strain met16, hits give low values 0.995 | S. cerevisiae deletion strains, strain wtn01, hits give low values 0.965 | S. cerevisiae strains, strain wild type, hits give low values 1.01
